Only some compounds are listed: those with a hit (about 3% of all), similar ones and a draw of the others.
TR SRC2 fluor cs = Texas Red fluorescence interference in TRb-SRC2 counter-screen; TRb/SRC2 Texas Red total fluorescence interference; Potency, µM (top dose mostly 106 µM); 280,000 compounds, 0.29% hits; AID 1479; active = well fitted curve in either direction with a large enough effect; inconclusive = small, poorly fitted or top-dose-only effect
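Flags fluorescent or light-absorbing compounds by total fluorescence, S + 2P, at 555 nm excitation and 632 nm emission. Mixture: 20 nM Texas Red SRC2 peptide, 0.6 uM human TRb LBD, 1 uM T3, 5% DMSO; compound exposure 5 h at ambient temperature.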
Tau fibril FP = inhibitors of human tau fibril formation | P10636 | K18 P301L tau heparin fibrillization, Alexa594 FP, 6 h | Potency, µM (highest dose often 57.7 µM), usual class: inhibitors | 280,000 compounds, 0.39% hits; note: nearly all actives have a fitted effect of over 55% in size
Target sequence (P10636 561-689 P618L limits assumed): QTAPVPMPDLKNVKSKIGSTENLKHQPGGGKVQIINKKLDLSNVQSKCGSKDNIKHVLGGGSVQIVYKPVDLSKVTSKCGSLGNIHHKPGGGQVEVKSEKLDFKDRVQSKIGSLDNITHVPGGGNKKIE
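FP of Alexa 594-tau after heparin (20 uM) induction. Substrate: human K18 P301L, 15 uM unlabeled, 0.24 uM labeled. Buffer 100 mM sodium acetate pH 7. 6 hr, 37 C.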
Tau ThT inhib = tau fibrillization inhibition (ThT binding); Potency, µM (highest dose often 57.4 µM), most hits filed as inhibitors; 270,000 compounds, 2.1% hits; P10636; recombinant tau K18 P301L, heparin-induced fibrillization, ThT fluorescence; note: nearly all actives have a fitted effect of over 55% in size
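Using a mix of unlabeled (15 uM) and Alexa 594-labeled (0.24 uM) tau K18 P301L, heparin-triggered fibrillization over 6 hr at 37 C was scored by ThT fluorescence.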
Tau fluor counter = counter-screen for tau fibril formation inhibitors. 280,000 compounds, 0.93% hits. tau K18 P301L (four-repeat tau fragment) Alexa594 fluorescence, heparin fibrillization. Potency, µM (highest dose often 57.7 µM); note: nearly all actives have a fitted effect of over 55% in size
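Human K18 P301L tau (15 uM unlabeled plus 0.24 uM Alexa 594-labeled, final) in 100 mM sodium acetate pH 7 was mixed with compound and 20 uM heparin and incubated 6 hr at 37 C.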
TRb SRC2 PPI = inhibitors of human thyroid hormone receptor beta-SRC2 interaction; AID 1469; P10828; TRbeta-SRC2 peptide binding, fluorescence polarization; receptor liganded with 1 µM T3; 280,000 compounds, 0.065% hits; Potency, µM (series often up to 106 µM), hits mostly inhibitors; note: nearly all actives have a fitted effect of over 50% in size
Target sequence (P10828 whole entry, looked up): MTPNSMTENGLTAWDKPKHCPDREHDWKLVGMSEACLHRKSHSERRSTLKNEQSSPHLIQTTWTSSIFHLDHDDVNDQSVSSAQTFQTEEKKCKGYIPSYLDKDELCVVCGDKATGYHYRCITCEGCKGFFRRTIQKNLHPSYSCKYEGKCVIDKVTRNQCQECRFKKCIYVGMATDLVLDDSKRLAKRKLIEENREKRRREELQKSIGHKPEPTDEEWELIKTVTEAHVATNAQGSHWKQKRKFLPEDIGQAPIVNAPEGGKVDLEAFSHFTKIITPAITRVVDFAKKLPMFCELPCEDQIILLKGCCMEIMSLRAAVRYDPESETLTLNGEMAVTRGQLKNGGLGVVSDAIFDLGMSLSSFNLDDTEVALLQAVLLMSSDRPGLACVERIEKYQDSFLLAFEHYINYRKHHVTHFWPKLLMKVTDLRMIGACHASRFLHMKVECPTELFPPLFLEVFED
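Compounds were added to 0.6 uM TRb ligand-binding domain and 20 nM Texas Red-labeled SRC2 peptide in Tris buffer containing 1 uM T3, incubated 5 hr at ambient temperature, then read by fluorescence polarization.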
Numbers stand for hits; - = inactive; ? = inconclusive; . = no result shown; ! = not confirmed by another sample; [ ] = remark or other dose. Unless noted, calls come from the whole dose curve; as a rule, active = well fitted curve in the direction sought with a large enough effect; inconclusive = small, poorly fitted or top-dose-only effect, or another doubt; inactive = no such curve, though single readings can be large; an effect the other way counts as inactive or inconclusive.

SMILES	TR SRC2 fluor cs	Tau fibril FP	Tau ThT inhib	Tau fluor counter	TRb SRC2 PPI
CCCCCCCCCCCCCCCCCC(=O)OCC(C)O (configuration not stated)	-	?	14.1µM	?	-
N#C/C(=C/c1ccccc1Cl)c1nc(-c2cc3ccccc3oc2=O)cs1	?	-	-	-	-
CCc1ccc(CNC(=O)C2CCCN(c3nnc(C)c4c(C)n(-c5ccc(OC)cc5)nc34)C2)cc1 (configuration not stated)	-	?	?	?	-
CC(=O)Nc1ccc(Nc2cc(C(C)C)nc3c(-c4ccccc4)c(C)nn23)cc1	-	?	?	13µM[quencher]	-
CC(C)NC(=O)c1cnc2sc(N3CCCCCC3)nn2c1=O	-	-	-	-	-
Cc1ccc(C(=O)c2ccc([N+](=O)[O-])cc2)cc1C	-	-	?	-	-
Cc1ccc(C(C)NC(=O)/C(C#N)=C\c2c(C)[nH]c3ccccc23)cc1 (configuration not stated)	-	25.1µM	-	10µM[quencher]	-
Cc1ccccc1CN1CCC(CNc2ncnc3onc(-c4ccc(F)cc4)c23)CC1	0.071µM[quencher]	-	-	-	-
COc1ccc2[nH]cc(/C=C/C(=O)c3ccccc3)c2c1	-	-	?	8.91µM[quencher]	-
CCOC(=O)Cc1cc(=O)n2[nH]c(-c3ccccc3)c(-c3ccccc3)c2n1	-	-	-	-	-
CCN(CC)S(=O)(=O)c1ccc(C(=O)NCCSc2c(-c3ccccc3)[nH]c3ccccc23)cc1	-	-	-	4.5µM[quencher]	-
CC(Oc1ccc(Cl)cc1Cl)c1nc(-c2ccc(NC(=O)c3ccncc3)cc2)no1 (configuration not stated)	-	-	-	-	-
COc1ccnc(CSC(N)=Nc2ccccc2C(F)(F)F)c1	-	-	-	-	-
O=C(N/N=C/c1ccc(N2CCOCC2)cc1)c1ccc(O)cc1	-	-	5.01µM	-	-
CCCS/C(N)=N/N=C/c1ccccc1O	-	-	-	-	-
CC(=O)OCC(=O)Nc1ccc([N+](=O)[O-])cc1Cl	-	-	-	-	-
CCN(c1ccc(OC)cc1)S(=O)(=O)c1nnc(NC(=O)c2ccccc2C)s1	?	-	-	-	-
O=C1c2c([N+](=O)[O-])cc([N+](=O)[O-])cc2S(=O)N1Cc1ccccc1 (configuration not stated)	-	?	31.6µM	-	-
CCOc1ccccc1NC(=O)CN1Cc2ccccc2C1=O	-	-	-	-	-
Cc1nc(N)sc1-c1csc(Nc2ccc(Cl)cn2)n1	-	-	7.9µM	14µM[quencher]	-
CCOc1ccccc1NC(=O)COC(=O)Cc1ccc(-c2ccccc2)cc1	32µM[quencher]	-	-	-	?
COc1cc(C2C(C#N)=C(C)NC3=C2C(=O)c2ccccc23)cc(OC)c1OC (configuration not stated)	-	-	?	-	-
CCCN=Cc1sc2ccc(OCC)cc2c1O	-	-	?	-	-
CCSc1nn(CC(=O)Nc2cccc(CC)c2)c(N)c1S(=O)(=O)c1ccccc1	-	?	-	17.8µM[quencher]	-
Cc1ccc(S(=O)(=O)NN2C(=O)/C(=C/c3cccs3)SC2=S)cc1	-	-	.	-	-
SMILES	TR SRC2 fluor cs	Tau fibril FP	Tau ThT inhib	Tau fluor counter	TRb SRC2 PPI
CC(=O)OCC(=O)Nc1ccc(N=Nc2ccccc2)cc1	-	-	8.9µM	-	-
CN(C)S(=O)(=O)c1ccc(C(=O)NCCSc2c(-c3ccc(Br)cc3)[nH]c3ccccc23)cc1	-	?	-	4.5µM[quencher]	-
CN(C)c1ccc(C(c2ccccc2)c2ccc(N(C)C)cc2)cc1	-	.	.	.	-
CC(=O)c1ccc(NC(=O)COC(=O)c2ccccc2Sc2ccccc2C#N)cc1	-	-	-	-	-
COc1ccc(C(=O)C(C)Oc2cccc(NC(=O)c3cccc([N+](=O)[O-])c3)c2)cc1 (configuration not stated)	-	-	-	3.5µM[quencher]	-
CC(=O)OC[C@H]1O[C@@H](CCO/N=C2/[C@H]3O[C@@H]3[C@@H](O)[C@H]3[C@H]2CCn2c(=O)n(-c4ccccc4)c(=O)n23)C=C[C@@H]1OC(C)=O	?	-[11.6 µM]	-[11.5 µM]	-[11.6 µM]	-[11.2 µM]
Cc1ccc(C)c2c1[nH]c1ccccc12	-	-	?	?	-
N/C(=N\OC(=O)c1ccc(Cl)c(Cl)c1)c1ccccn1	-	-	?	-	-
O=C(/C=C/c1c[nH]c2ccccc12)c1ccccc1	-	?	-	-	-
COc1cc(N[C@@H](C)CCCN)c2ncccc2c1	-	.	.	.	-
O=C(Nc1cccc(F)c1)c1cccnc1NCCc1ccccc1	-	17.8µM	-	?	-
CC(C)=NOCc1ccc(-c2cn([C@@H]3COC[C@@H]3O)nn2)cc1	?	-[11.6 µM]	-[11.5 µM]	-[11.6 µM]	-[11.2 µM]
COC(=O)c1[nH]c2ccc(Br)cc2c1NC(=O)CN1CCCc2ccccc21	-	-	?	5.01µM[quencher]	-
CCOc1cccc(C=Nc2cc(C)cc(C)c2O)c1O	-	?	25µM	?	-
CN(C)c1ccc(NC(=O)Cn2cc(S(=O)(=O)Cc3ccccc3Cl)c3ccccc32)cc1	-	-	?	11.2µM[quencher]	-
COc1ccccc1NC(=O)Cc1csc(NC(=S)Nc2ccc(C)cc2)n1	-	?	-	12.6µM[quencher]	-
COc1ccc(C(=O)NC(=S)NNC(=O)Cc2cccs2)cc1	-	-	-	-	-
O=C(Cn1c(O)c(/C=C2\C=Nc3ccccc32)sc1=O)N1CCOCC1	-	-	-	-	-
CCOC(=O)c1c(C)oc2nc(C)nc(N3CCN(c4cc(Cl)ccc4C)CC3)c12	-	-	?	-	-
CCOc1ccc(NS(=O)(=O)c2ccc3[nH]cc(C(=O)NCCc4ccccc4)c(=O)c3c2)cc1	-	?	-	-	-
CC1=NN(c2ccccc2)C(=O)C1N=Nc1ccc(S(N)(=O)=O)cc1 (configuration not stated)	-	-	?	-	-
Cc1ccc(NS(=O)(=O)c2ccc3[nH]c4c(c3c2)CCCCCC4)cc1	-	?	-	11.2µM[quencher]	-
CC(=O)Nc1ccc(Nc2cc(C)nc3c(-c4ccccc4)c(C)nn23)cc1	-	-	?	14µM[quencher]	-
NN1C(=O)/C(=C\c2ccco2)SC1=S	-	?	31.6µM	?	-
COc1ccc(C(=O)Nc2nc3c(s2)Cc2cc(OC)ccc2-3)cc1	-	-	2µM	4µM[quencher]	-
SMILES	TR SRC2 fluor cs	Tau fibril FP	Tau ThT inhib	Tau fluor counter	TRb SRC2 PPI
O=C(Nc1ccccc1)C1=C(c2ccccc2)S(=O)(=O)CCS1(=O)=O	-	22µM	28µM	-	-
COc1cccc(CNC(=O)Nc2cc(C(=O)NCc3cccc(F)c3)ccc2N2CCCC2)c1	-	-	-	-	-
O=c1[nH]n2c(=O)c3c([nH]c2c1N=Nc1cccc(Cl)c1)CCCC3	-	-	2.8µM	?	-
Cc1cccc(NC(=O)CC2Nc3cccc4cccc(c34)NC2=O)c1 (configuration not stated)	-[11.2 µM]	-	?	8.9µM[quencher]	-[11.2 µM]
Cc1nc2c(C(=O)NCCc3ccc(Cl)cc3)c[nH]n2c(=O)c1Cc1ccc(Cl)cc1	-	-	28µM	?	-
COc1ccc(NC2=Nc3cccc4cccc2c34)cc1	-	?	13µM	?	-
